Screens from PubChem BioAssay.
Compounds with a hit are over-represented: about 4% of the library has one in this group of screens.
HSV replic up: enhancers of HSV replication in host cells, fold increase, host cell viability | HSV replication augmentation in cells | maximum fold increase | 220,000 tested, 0.005% active | AID 1956, 2009; in the data active means maximum fold increase above about 1.5; inconclusive means no clear call, values can overlap the other calls; tested in PC3 cells
ROMK mod: ROMK potassium channel modulators, primary screen, cell-based, thallium flux, MLSMR library; ATP-sensitive inward rectifier potassium channel 1 (Homo sapiens), P48048; B-score at 10 µM; AID 1918, 2009; Tet-inducible ROMK, thallium flux fluorescence; actives lie on both sides; 130,000 tested, 2% active;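 active means signal ratio slope over the read window, or its plate-corrected B-score, at least 3 SD from the plate mean, either direction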;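 further: B-score of the F/F0 ratio slope over 7 to 12 s after thallium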
KCC2 mod: KCC2 cotransporter modulators, thallium flux, primary screen, cell-based, HEK293 KCC2, FluoZin-2 fluorescence, MLSMR; Solute carrier family 12 member 5 (Homo sapiens), Q9H2X9; KCC2 cells, thallium flux FluoZin-2 fluorescence; B-score of Tl+ flux slope (higher = more flux/activation; lower = inhibition) at 10 µM; 190,000 tested, 2.2% active; AID 1456, 2008;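 active means thallium flux slope and its plate-corrected score both differing from the plate sample mean at a set confidence after two filtering rounds, in either direction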;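 further: slope of fluorescence scaled to starting intensity during 10 to 20 s after thallium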
Arbovirus inh: antivirals against arbovirus infection, primary screen, cell-based, full library, 10K replicate subset; arbovirus infection cell-based antiviral screen; inhibition, % at 10 µM; 200,000 tested, 0.37% active; AID 1251, 2008; in the data active means inhibition above about 30%
Measles CPE: compounds protecting cells from measles virus cytopathic effect, primary screen, measles RdRp inhibitor project, single point, MLSMR library, absorbance; protection (pct of control), % at 4 µM; AID 841, 2007; Measles virus-infected cells, CPE protection; 140,000 tested, 1.5% active; in the data active means protection mostly above about 24%, no sharp cut-off; inactive means mostly below about 26%
ROMK hit retest: ROMK channel modulator hit retest, confirmation, cell-based, thallium flux, duplicate, resupplied hits; shares compounds with ROMK mod; fluorescence ratio; active compounds read low; normalized thallium flux (F/F0 slope) at 10 µM; 3,000 tested, 54% active;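 active means Flux at 10 µM at least 3 SD below or above vehicle control mean in one or both replicates; inconclusive means no clear call, values can overlap the other calls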
* marks the source's active call; other numbers are inactive results; i = inactive; ? = inconclusive; . = not tested or not shown.

SMILES | HSV replic up | ROMK mod | KCC2 mod | Arbovirus inh | Measles CPE | ROMK hit retest
COc1cccc(NC(=S)N(CCN(C)C)C(C)c2ccncc2)c1 (stereo unspecified) | i | . | -0.014 | . | . | .
CCC1=C(OC(=O)N(CC)CC)N2C(=O)OC(=NCCc3c[nH]c4ccccc34)[C@]2(C)[C@H]2C1=CC[C@H]1C(=O)N(C)C(=O)[C@H]12 | i | . | 0.018 | . | . | .
CC(C)(C)c1cc(-c2csc(Nc3ccccc3)[n+]2Cc2ccc(C(=O)O)cc2)cc(C(C)(C)C)c1O | i | 0.027 | -1.8 | . | . | .
NCCc1c(-c2ccccc2)n(-c2ccccc2)c2ccccc12 | i | -3.4* | 0.12 | -30 | . | 0.061*
Cc1cc(C(=O)OCC(=O)NCc2ccco2)c(C)n1-c1ccc(F)cc1 | i | 5.1* | -0.52 | -12 | 8 | 0.09
Cc1cccc(Cn2nc(-n3cccc3)c3c(C)cc(C)nc32)c1 | i | 0.37 | 0.012 | 10 | . | .
COC(=O)c1cnn(-c2ccccc2)c1-n1cccc1C=O | i | -5.7* | -0.13 | 8 | . | 0.077
COC(=O)CCC(=O)Nc1sc2c(c1C#N)CCCC2 | i | 5.9* | -0.72 | -2 | 10 | 0.089
CCCn1c(NC(=O)c2cccc(S(=O)(=O)N3CCCC3)c2)nc2ccccc21 | i | . | 0.00057 | -24 | 5 | 0.083
CCc1c(C)nc(SCC(=O)N2CCCCC2CC)[nH]c1=O (stereo unspecified) | i | -0.029 | -1.5 | . | . | .
CCCSc1oc(-c2ccco2)nc1S(=O)(=O)c1ccccc1 | i | . | -0.41 | 9 | 8 | .
CCOC(=O)c1c2ccc(OCC(=O)NN)cc2n2ccccc12 | i | -2.8* | -3.7 | -19 | . | 0.055*
O=C(Cn1c(C(=O)NCc2ccco2)cc2sccc21)c1ccccc1 | . | . | -0.02 | 0 | 17 | 0.085
CC(C)NS(=O)(=O)c1ccc(Oc2ncc(C(F)(F)F)cc2Cl)cc1 | i | . | . | -3 | 8 | .
CCCc1cc(C(=O)Nc2ccccc2SC)no1 | i | . | 0.00079 | -3 | 3 | ?
CC(=Nc1cccc(O)c1)c1sc2ccccc2c1O | . | -2.4* | . | 8 | 6 | 0.058*
C/C(=N/NC(=O)C1CCN(S(=O)(=O)c2ccc(C)cc2)CC1)c1cccc([N+](=O)[O-])c1 | i | -2.5* | -0.75 | -1 | 10 | 0.076
COc1ccccc1/C=C/C1(C(=O)NC2CCCC2)CC(=O)N1c1ccc(C)cc1 (stereo unspecified) | i | -5* | 0.49 | -4 | 5 | 0.062*
O=C(Cc1nc2ccccc2[nH]1)c1cccc([N+](=O)[O-])c1 | i | . | -0.00012 | . | . | ?
O=C(OCC#CCSc1nnc(-c2ccccc2)o1)c1cccs1 | i | -2.6 | 0.47 | 4 | 17 | 0.058*
COCCN(Cc1ccccc1)C(=S)Nc1ccc(Cl)cc1 | i | 6* | -1.1 | 4 | . | 0.081
Cc1cc(C)c2[nH]c(=O)c(CN(Cc3ccc4c(c3)OCO4)Cc3nnnn3C3CCCC3)cc2c1 | i | -3.2* | -0.088 | -24 | 6 | ?
CCNC(=O)c1ccc(C23CC4CC(CC(C4)C2)C3)o1 | i | 0.26 | -0.4 | 1 | . | .
CCOC(=O)C1=C(Nc2ccc(OC)cc2)OCC1=O | i | . | . | . | . | .
CCOC(=O)c1c(NC(=O)c2ccco2)sc2c1CCCCC2 | . | 0.031 | . | -9 | 10 | .
COC(=O)C(C)Sc1ncnc2c1c(-c1ccccc1)cn2-c1ccc(OC)cc1 (stereo unspecified) | . | . | 0.21 | 3 | 3 | .
O=C(O)CCCCCN1C(=O)/C(=C\c2ccncc2)SC1=S | i | -4.1* | 0.79 | 13 | 13 | 0.049*
O=C(CSc1nc2ccc(Nc3nc(N4CCCC4)nc(N4CCCC4)n3)cc2s1)NCc1ccco1 | i | -1.6 | -0.57 | . | . | .
CCCOc1ccc(-c2cc(C(=O)NCC3CCCO3)c3ccccc3n2)cc1 (stereo unspecified) | i | -4.2* | 0.24 | -1 | . | ?
